From PubChem
Only some compounds are listed: those with a hit (about 19% of all), similar ones and a draw of the others.
IL1B secr inh: inflammasome signaling inhibition, IL-1 beta readout; THP-1 LPS/ATP IL-1B secretion, AlphaLISA, 16 h; active compounds read low; activity change, % at 57.5 µM; 360,000 compounds, 4.7% hits; AID 743279; in the data active = activity change below about -50%; inconclusive = mostly about -30% to -49%
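Secreted IL-1B measured by AlphaLISA bead assay after 16 h compound exposure of THP-1 cells; compounds (final up to 57.5 uM) added 1 h before LPS (250 ng/mL) and ATP (1.25 mM) stimulation; lower signal means less secretion.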
DT40 TDP1 no CPT: qHTS for Inhibitors of human tyrosyl-DNA phosphodiesterase 1 (TDP1): qHTS in cells in absence of CPT | DT40 Tdp1-/- hTDP1 cells, no CPT, ATP luminescence, 48 h | Potency, µM (titrated, usually from 46.2 µM), for inactives: at the highest dose activity change, negative = growth inhibition, hits mostly inhibitors | 420,000 compounds, 15% hits | AID 686978, 2013; note: potency is the fitted concentration of half-maximal effect; nearly all actives have a fitted effect of over 55% in size
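Readout: luminescence from CellTiter-Glo after 30 min in the dark at RT. Cells: DT40 Tdp1-/- with stable hTDP1, 400/well. Exposure: compounds alone, ≥48 hr, 37 °C.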
HT1080-NT tox: kills 2HG-producing HT-1080-NT fibrosarcoma cells. HT-1080-NT fibrosarcoma viability, CellTiter-Glo ATP luminescence, 48 h. Potency, µM (highest dose often 46.1 µM), without a hit: top-dose activity, negative = less viability, actives largely listed as cytotoxic. 360,000 compounds, 1.6% hits. AID 686970;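 note: NT is the 2HG producing partner of a matched IDH1 knockdown line; potency is the fitted concentration of half-maximal effect; 0% = DMSO-treated cells and -100% = media-only wells without cells; nearly all actives have a fitted effect of over 55% in size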
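Read-out is CellTiter-Glo luminescence after 10 minutes at room temperature, following 48 hours' compound treatment of HT-1080-NT cells (750 cells/well, RPMI, 5% FBS, 37 degrees C).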
ELG1 repair inh: inhibitors of ELG1-dependent DNA repair in HEK293T cells | HEK293T ELG1-luciferase reporter, luminescence, 16 h; DNA damage induced by 5-fluorouridine | Potency, µM (titrated, usually from 46.1 µM), without a hit: at the highest dose activity change, negative = inhibition, usual class: inhibitors | 330,000 compounds, 2.3% hits; note: potency is the fitted concentration of half-maximal effect; nearly all actives have a fitted effect of over 55% in size
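DMSO vehicle served as the neutral condition. Each well held 2,000 cells given 5-fluorouridine plus compound; after 16 hr at 37 °C/5% CO2, ONE-Glo was added and luciferase measured 30 min later.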
HT1080 IDH1KD tx: kills HT-1080 cells with IDH1 knockdown. AID 686971. HT-1080 IDH1 knockdown viability, ATP luminescence, 48 h. 360,000 compounds, 2% hits. Potency, µM (titrated, usually from 46.1 µM), without a hit: top-dose activity, negative = toxicity, most hits filed as cytotoxic;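 note: potency is the fitted concentration of half-maximal effect; 0% = DMSO wells and -100% = cell-free medium wells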
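Viability of IDH1-knockdown HT-1080 fibrosarcoma cells was assessed by CellTiter-Glo after 48 h at 37 °C with titrated compound; concentration-effect curves were classified by fit quality and response size.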
DT40 TDP1 CPT: DT40-hTDP1 cell growth loss with CPT; chicken DT40 Tdp1-/-;hTDP1 cells + 20 nM CPT, ATP luminescence, 48 h; Potency, µM (doses to about 46.2 µM), for inactives: at the top dose activity change, negative = growth inhibition, usual class: inhibitors; 420,000 compounds, 12% hits; AID 686979; note: potency is the fitted concentration of half-maximal effect; nearly all actives have a fitted effect of over 55% in size
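Cell growth measured by CellTiter-Glo luminescence after a minimum 48 h, 37 C compound exposure with 20 nM CPT in Tdp1-knockout DT40 cells stably expressing hTDP1, seeded 400/well; qHTS titration format.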
Numbers without * were called inactive; ? = inconclusive; . = not tested or not shown; [ ] = remark or other dose. Unless noted, calls come from the whole dose curve; as a rule, active = well fitted curve in the direction sought with a large enough effect; inconclusive = small, poorly fitted or top-dose-only effect, or another doubt; inactive = no such curve, though single readings can be large; an effect the other way counts as inactive or inconclusive. Unless noted, % is set by controls: 0 for no effect and ±100 for the full control effect.

SMILES	IL1B secr inh	DT40 TDP1 no CPT	HT1080-NT tox	ELG1 repair inh	HT1080 IDH1KD tx	DT40 TDP1 CPT
COc1cc(=O)n2c(c1C(=O)NC(C)c1ccco1)CCN(C(=O)c1ccc3c(c1)OCCO3)CC2 (centres undefined)	.	-5%	.	.	.	-5%
CC(OC(=O)CCCN=C1NS(=O)(=O)c2ccccc21)C(=O)Nc1ccccc1[N+](=O)[O-] (centres undefined)	10	?	-2%	-2%	-2%	?
CC(C)OC(=O)c1cc2c(OCC(O)CNC(C)(C)C)cccc2[nH]1 (centres undefined)	.	-52%	.	.	.	?
CC1Cc2nc(SCC(=O)N3CCN(c4ccccc4)CC3)n(CCc3ccccc3)c(=O)c2S1 (centres undefined)	-20	13µM*	-26%	15µM*	3%	18µM*
CCOC(=O)c1c[nH]n(-c2ccccc2)c1=O	-9	-28%	-3%	?	10%	2%
O=C(CN1CCN(c2ncc(C(F)(F)F)cc2Cl)CC1)N1CCN(c2ncc(C(F)(F)F)cc2Cl)CC1	1	16µM*	-3%	?	-19%	18µM*
CC(CN1CCCCC1)OC(=O)c1ccc(Cl)cc1 (centres undefined)	8	-10%	8%	5%	5%	-8%
CCCN1Cc2cc(OC)ccc2-c2ccccc2S1(=O)=O	5	-12%	-1%	-1%	-3%	-14%
O=C(CNC(=O)c1ccc(C(F)(F)F)cc1)NC1CC1	23	-32%	2%	3%	15%	-10%
COC(=O)c1ccccc1NC(=O)N1CCC(N2CCN(Cc3ccc(F)cc3)C(=O)C2=O)CC1	.	-1%	.	.	.	3%
COC(=O)c1ccc(-c2c(-c3ccccc3)ncc3cc(F)ccc23)cc1	45	26µM*	0%	?	-14%	13µM*
Cn1c(NCCO)nc2c1c(=O)n(Cc1cccc(F)c1)c(=O)n2C	.	-17%	.	.	.	6%
CNc1nc(-c2ccc3c(c2)CCN3C(=O)c2ccccc2F)c(C)s1	.	?	-4%	?	-8%	?
COc1ccc(C(=O)Nc2ccc3nc(SCC(=O)N4CCCc5ccccc54)sc3c2)cc1	.	18µM*	.	.	.	9.2µM*
Cc1nn(Cc2ccccc2)c2c1C(c1ccncc1)C(C#N)=C(N)O2 (centres undefined)	49	23µM*	2%	17%	4%	21µM*
COc1ccccc1C(O)c1ncc(-c2cccc3ccccc23)[nH]1 (centres undefined)	-18	?	-17%	.	-6%	?
Cc1ccc(C)c(N(C(=O)c2csnn2)C(C(=O)NC2CCCC2)c2cccnc2)c1 (centres undefined)	21	-7%	2%	-2%	1%	-2%
O=[N+]([O-])c1ccc2c(c1)ncn2-c1ccccc1	-5	?	16%	?	20%	?
CCc1ccc2oc(C(=O)NCC(c3ccc(OC)cc3)N3CCCCC3)c(C)c2c1 (centres undefined)	-24	16µM*	8%	-5%	4%	23µM*
Cc1ccc(C2=CN(Cc3ccccc3)CCC2=O)cc1	-8	?	3%	0%	-13%	21µM*
Cc1ccc2nsnc2c1NC(=O)c1ccc([N+](=O)[O-])o1	-92*	23µM*	-14%	?	?	?
O=C(c1cc([N+](=O)[O-])ccc1N1CCCCC1)N1CCc2ccccc21	-4	4.6µM*	?	?	2.3µM*	15µM*
CC(=O)c1ccc(OC(C)C)c(CSC(=N)N)c1	?	?	-2%	9%	6%	23µM*
